# Measured values as given in PubChem BioAssay (NCI).
# This is part of a sample that, as a whole, favours compounds with a hit. Of some 79,000 tested, about 15% had one in any assay. Unmarked numbers belong to inactive results. Activity calls are given as the source filed them. No stated cut-off is given here; in the data, active means growth inhibition above about 70%; inactive means the rest.
# How the values were obtained:
# [1] = NCI Yeast Anticancer Drug Screen. Data for the rad50 strain (AID 155);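 further: 0% = growth of vehicle-only cultures of the same strain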; conditions: S. cerevisiae rad50 strain growth inhibition, hits give high values
# Method in brief: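 Cells are treated with compound, grown, and their growth is then scored against vehicle-only cultures of the same repair-deficient yeast strain.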
# [2] = NCI Yeast Anticancer Drug Screen. Data for the mec2-1 strain (AID 157); conditions: S. cerevisiae mec2-1 strain, hits give high values
# Method in brief: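 Vehicle-treated cultures served as reference for growth inhibition of compound-exposed mec2-1 yeast.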
# [3] = NCI Yeast Anticancer Drug Screen. Data for the sgs1 mgt1 strain (AID 161);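 further: 0% = growth of cultures given vehicle only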; conditions: S. cerevisiae sgs1 mgt1 strain, hits give high values
# Method in brief: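 Mutant yeast exposed to compound; growth scored against vehicle-only wells.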
# [4] = NCI Yeast Anticancer Drug Screen. Data for the cln2 rad14 strain (AID 165);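 further: 0% = growth equal to vehicle treated cultures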; conditions: S. cerevisiae cln2 rad14 strain, hits give high values
# Method in brief: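 Each compound was tested on cln2 rad14 yeast. Inhibition of growth was calculated against vehicle-exposed controls.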
# [5] = NCI Yeast Anticancer Drug Screen. Data for the bub3 strain (AID 167); conditions: S. cerevisiae bub3 mutant strain, hits give high values
# Method in brief: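 Part of a panel of yeast mutants defective in DNA damage repair or cell cycle regulation. Each strain is grown with compound, and inhibition is calculated relative to solvent-treated cultures.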
# [6] = NCI Yeast Anticancer Drug Screen. Data for the mlh1 rad18 strain (AID 175); conditions: S. cerevisiae mlh1 rad18 strain growth inhibition, hits give high values
# Method in brief: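 Vehicle-treated cultures served as the reference for growth inhibition in a yeast strain carrying DNA damage repair alterations exposed to each compound.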
# [7] = at 5.0 µM (retest, dose inferred, filed as 0.5)
# [8] = at 50.0 µM (retest, dose inferred, filed as 5.0)
SMILES,"growth inhibition [1, 7]","growth inhibition [1, 8]",growth inhibition ([1]; at 50.0 µM),"growth inhibition [2, 7]","growth inhibition [2, 8]",growth inhibition ([2]; at 50.0 µM),"growth inhibition [3, 7]","growth inhibition [3, 8]",growth inhibition ([3]; at 50.0 µM),"growth inhibition [4, 7]","growth inhibition [4, 8]",growth inhibition ([4]; at 50.0 µM),"growth inhibition [5, 7]","growth inhibition [5, 8]",growth inhibition ([5]; at 50.0 µM),"growth inhibition [6, 7]","growth inhibition [6, 8]",growth inhibition ([6]; at 50.0 µM)
CC1CCN(CCCOC(=O)c2ccccc2)CC1,25%,40%,58.9%,13%,56%,30.5%,35%,66%,62.1%,25%,54%,77% (active),31%,64%,63.2%,52%,74% (active),55%
CCCCCCCCCCCCS,0%,-3%,26.2%,-1%,-1%,6.25%,-3%,-1%,15.9%,-2%,1%,43.3%,2%,-3%,-20.6%,3%,6%,-30.9%
OC1(c2ccccc2)CCN(c2c3ccccc3nc3ccccc23)CC1,0%,63%,98.9% (active),3%,75% (active),99.5% (active),6%,75% (active),97.6% (active),5%,30%,99% (active),0%,58%,99.3% (active),-2%,68%,99.4% (active)
O=C(CCCO)N/N=C\c1ccc([N+](=O)[O-])s1,5%,31%,18.8%,-7%,23%,-3.55%,8%,39%,31.8%,-2%,20%,72.2% (active),-1%,17%,5.5%,12%,74% (active),62.2%
CC(c1ccccc1)c1cc(C(C)(C)C)ccc1O (configuration not stated),-4%,99% (active),99.6% (active),-25%,100% (active),99.8% (active),-2%,71% (active),99.7% (active),-12%,100% (active),99.3% (active),-8%,99% (active),99.4% (active),-19%,99% (active),99.3% (active)
COc1cc(NS(=O)(=O)c2ccc(NC(C)c3ccc4cccnc4c3O)cc2)nc(OC)n1 (configuration not stated),3%,81% (active),95.1% (active),2%,40%,97.2% (active),1%,87% (active),69.4%,-3%,78% (active),66%,-2%,88% (active),96.8% (active),5%,82% (active),97.3% (active)
C/C(=N\NC(=S)NCCCNC(=S)N/N=C(\C)c1ccccn1)c1ccccn1,8%,66%,82.5% (active),9%,75% (active),82.4% (active),10%,77% (active),86.2% (active),18%,78% (active),83.3% (active),0%,60%,83.1% (active),17%,85% (active),88.9% (active)
CC(=O)Nc1ccc2c(ccc3cccc[n+]32)c1,-2%,0%,96.7% (active),-10%,-6%,97.2% (active),1%,10%,95.8% (active),-2%,-6%,95.2% (active),-7%,-13%,96.5% (active),-1%,-3%,96.3% (active)
COC(=S)S,3%,1%,41.9%,-2%,0%,18.7%,5%,0%,-11.4%,-4%,-2%,-45.5%,-3%,-5%,15.6%,1%,6%,-24.7%
